According to the supplement of paper PMC12067093, “Discovery and optimisation of a covalent ligand for TRIM25 and its application to targeted protein ubiquitination” (Chemical Science, 2025):
The full data set covers some 21,000 targets. This sample favours those with the largest changes.

Compound: Cc1cc(ccc1-c1ccccc1)C(=O)N1CCCN(CC1)C(=O)CCl [compound 10]
Assay: probe-labelled cysteine peptide fold change vs DMSO (competition) (log2 fold change); higher = less target engagement (more negative = stronger competition)
Details: THP-1, incubation time: 4 h
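Further: competitive profiling in live THP-1 cells: cysteine peptides tagged with an iodoacetamide desthiobiotin (IA-DTB) probe, intensity after compound treatment relative to DMSO-treated cells.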

Chain of UniProt P16152 (P16152 whole entry, looked up): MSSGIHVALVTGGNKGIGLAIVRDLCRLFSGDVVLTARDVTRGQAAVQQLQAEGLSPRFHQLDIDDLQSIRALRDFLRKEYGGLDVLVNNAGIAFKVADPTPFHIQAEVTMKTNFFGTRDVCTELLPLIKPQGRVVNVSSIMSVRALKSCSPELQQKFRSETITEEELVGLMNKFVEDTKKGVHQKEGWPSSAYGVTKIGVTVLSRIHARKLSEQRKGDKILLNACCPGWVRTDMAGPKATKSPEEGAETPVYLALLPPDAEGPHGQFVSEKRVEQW
Chain of UniProt Q13554 (Q13554 whole entry, looked up): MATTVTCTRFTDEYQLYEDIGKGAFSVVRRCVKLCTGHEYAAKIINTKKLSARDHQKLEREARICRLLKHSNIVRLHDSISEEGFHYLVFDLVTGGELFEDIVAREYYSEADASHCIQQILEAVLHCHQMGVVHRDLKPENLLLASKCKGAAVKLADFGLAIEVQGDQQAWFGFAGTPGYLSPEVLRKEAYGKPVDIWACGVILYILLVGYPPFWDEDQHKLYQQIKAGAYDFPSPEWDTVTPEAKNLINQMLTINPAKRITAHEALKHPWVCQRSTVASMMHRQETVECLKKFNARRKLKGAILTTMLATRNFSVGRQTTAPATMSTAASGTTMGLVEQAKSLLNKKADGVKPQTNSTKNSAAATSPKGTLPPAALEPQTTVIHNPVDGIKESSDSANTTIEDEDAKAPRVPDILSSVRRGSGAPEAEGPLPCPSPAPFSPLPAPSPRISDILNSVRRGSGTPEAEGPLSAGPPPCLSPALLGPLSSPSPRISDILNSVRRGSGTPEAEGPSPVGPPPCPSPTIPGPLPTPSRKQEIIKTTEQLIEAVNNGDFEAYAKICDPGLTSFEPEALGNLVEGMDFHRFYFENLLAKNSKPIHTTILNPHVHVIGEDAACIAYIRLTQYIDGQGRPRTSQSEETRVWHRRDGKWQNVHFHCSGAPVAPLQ
Chain of UniProt Q8TEP8 (Q8TEP8 whole entry, looked up): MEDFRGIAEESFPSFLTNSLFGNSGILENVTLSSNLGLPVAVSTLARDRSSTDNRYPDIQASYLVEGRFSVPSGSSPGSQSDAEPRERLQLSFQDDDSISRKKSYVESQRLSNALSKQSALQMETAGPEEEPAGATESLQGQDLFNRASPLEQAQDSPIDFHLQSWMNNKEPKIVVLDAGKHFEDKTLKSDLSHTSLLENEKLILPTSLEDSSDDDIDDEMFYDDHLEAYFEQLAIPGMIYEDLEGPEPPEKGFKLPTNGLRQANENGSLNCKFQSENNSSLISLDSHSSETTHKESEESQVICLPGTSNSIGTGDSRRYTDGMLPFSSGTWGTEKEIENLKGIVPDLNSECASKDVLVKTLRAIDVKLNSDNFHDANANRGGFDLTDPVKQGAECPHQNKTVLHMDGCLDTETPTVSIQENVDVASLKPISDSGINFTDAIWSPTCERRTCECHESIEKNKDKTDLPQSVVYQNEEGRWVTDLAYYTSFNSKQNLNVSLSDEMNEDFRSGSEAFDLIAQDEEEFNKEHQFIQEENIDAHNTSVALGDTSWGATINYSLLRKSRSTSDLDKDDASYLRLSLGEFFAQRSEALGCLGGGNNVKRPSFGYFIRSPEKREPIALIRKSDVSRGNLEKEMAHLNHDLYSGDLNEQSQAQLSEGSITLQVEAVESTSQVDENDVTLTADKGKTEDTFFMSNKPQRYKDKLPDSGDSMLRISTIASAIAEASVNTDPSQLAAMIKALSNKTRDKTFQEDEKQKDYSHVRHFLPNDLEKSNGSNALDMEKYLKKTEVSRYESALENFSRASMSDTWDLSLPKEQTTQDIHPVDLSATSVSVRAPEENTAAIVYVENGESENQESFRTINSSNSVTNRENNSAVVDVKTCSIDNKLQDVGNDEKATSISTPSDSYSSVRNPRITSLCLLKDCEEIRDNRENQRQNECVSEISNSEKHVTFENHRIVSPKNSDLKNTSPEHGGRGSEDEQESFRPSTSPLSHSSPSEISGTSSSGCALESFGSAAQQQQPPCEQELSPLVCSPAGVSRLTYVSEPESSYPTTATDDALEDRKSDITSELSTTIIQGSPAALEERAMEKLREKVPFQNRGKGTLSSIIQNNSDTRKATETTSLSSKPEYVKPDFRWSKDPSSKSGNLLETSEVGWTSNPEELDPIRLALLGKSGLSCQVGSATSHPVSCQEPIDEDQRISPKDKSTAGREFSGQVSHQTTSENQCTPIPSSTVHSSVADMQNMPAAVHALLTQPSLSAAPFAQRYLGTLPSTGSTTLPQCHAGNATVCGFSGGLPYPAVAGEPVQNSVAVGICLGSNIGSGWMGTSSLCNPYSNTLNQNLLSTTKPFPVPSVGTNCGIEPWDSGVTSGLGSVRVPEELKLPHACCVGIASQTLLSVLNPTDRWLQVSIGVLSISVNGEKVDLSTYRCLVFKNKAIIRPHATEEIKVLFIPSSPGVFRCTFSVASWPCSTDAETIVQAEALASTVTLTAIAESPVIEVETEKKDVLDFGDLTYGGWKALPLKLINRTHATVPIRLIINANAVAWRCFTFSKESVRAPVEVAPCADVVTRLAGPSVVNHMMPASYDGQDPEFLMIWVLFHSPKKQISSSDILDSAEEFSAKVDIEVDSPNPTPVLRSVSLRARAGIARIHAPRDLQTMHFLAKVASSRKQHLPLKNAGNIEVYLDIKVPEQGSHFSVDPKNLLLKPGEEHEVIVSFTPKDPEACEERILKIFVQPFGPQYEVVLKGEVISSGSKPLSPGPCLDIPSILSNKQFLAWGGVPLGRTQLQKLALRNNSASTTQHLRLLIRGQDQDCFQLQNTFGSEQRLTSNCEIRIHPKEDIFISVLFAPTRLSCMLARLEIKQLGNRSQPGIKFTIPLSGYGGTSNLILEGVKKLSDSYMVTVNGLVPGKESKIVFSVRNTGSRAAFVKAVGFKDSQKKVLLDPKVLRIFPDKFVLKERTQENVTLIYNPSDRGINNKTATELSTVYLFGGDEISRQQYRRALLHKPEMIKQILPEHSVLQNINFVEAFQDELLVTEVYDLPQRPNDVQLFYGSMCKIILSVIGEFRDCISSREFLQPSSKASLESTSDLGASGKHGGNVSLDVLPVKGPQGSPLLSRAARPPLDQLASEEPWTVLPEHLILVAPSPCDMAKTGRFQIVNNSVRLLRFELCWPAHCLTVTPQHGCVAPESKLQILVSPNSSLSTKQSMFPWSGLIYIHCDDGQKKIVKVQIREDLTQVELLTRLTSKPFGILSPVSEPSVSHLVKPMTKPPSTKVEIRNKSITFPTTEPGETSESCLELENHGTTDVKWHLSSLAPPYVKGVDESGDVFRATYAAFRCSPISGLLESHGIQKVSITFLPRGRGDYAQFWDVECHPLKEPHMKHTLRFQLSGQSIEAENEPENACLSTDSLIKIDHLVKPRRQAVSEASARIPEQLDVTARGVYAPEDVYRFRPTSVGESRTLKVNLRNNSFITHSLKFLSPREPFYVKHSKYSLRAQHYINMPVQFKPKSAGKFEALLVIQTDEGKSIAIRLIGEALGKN
Chain of UniProt Q9Y6K0 (Q9Y6K0 whole entry, looked up): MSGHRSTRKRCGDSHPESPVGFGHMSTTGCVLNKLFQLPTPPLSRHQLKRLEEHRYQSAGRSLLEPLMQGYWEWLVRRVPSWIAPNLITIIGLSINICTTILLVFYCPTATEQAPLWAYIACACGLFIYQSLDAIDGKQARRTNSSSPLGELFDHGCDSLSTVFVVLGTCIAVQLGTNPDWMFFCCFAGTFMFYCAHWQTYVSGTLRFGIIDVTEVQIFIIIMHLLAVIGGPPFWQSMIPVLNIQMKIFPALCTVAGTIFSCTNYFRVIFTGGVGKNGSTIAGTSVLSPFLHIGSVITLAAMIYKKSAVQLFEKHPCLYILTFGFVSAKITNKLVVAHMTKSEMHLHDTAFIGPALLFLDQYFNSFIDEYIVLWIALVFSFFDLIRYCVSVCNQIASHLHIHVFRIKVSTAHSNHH
Chain of UniProt Q8NFJ8 (Q8NFJ8 whole entry): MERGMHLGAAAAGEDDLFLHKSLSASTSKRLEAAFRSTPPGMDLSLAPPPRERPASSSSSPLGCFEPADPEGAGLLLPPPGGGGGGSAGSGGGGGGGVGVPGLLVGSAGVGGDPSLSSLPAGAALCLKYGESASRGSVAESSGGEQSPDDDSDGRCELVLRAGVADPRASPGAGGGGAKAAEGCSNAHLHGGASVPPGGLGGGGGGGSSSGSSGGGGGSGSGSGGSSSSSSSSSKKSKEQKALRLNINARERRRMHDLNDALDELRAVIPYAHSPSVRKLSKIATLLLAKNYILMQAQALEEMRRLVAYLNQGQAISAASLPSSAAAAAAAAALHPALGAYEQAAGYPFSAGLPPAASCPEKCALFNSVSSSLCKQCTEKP
Chain of UniProt Q8TDN6 (Q8TDN6 whole entry, looked up): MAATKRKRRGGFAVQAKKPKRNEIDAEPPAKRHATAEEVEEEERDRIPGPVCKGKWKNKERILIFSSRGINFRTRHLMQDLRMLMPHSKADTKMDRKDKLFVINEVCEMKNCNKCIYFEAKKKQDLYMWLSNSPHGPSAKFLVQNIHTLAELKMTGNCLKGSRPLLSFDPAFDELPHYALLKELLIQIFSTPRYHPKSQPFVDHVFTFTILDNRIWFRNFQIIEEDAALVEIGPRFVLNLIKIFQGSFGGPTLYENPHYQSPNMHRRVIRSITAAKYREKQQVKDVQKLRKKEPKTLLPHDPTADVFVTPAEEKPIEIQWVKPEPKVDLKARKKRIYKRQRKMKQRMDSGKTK
Chain of UniProt Q9UHD1 (Q9UHD1 whole entry, looked up): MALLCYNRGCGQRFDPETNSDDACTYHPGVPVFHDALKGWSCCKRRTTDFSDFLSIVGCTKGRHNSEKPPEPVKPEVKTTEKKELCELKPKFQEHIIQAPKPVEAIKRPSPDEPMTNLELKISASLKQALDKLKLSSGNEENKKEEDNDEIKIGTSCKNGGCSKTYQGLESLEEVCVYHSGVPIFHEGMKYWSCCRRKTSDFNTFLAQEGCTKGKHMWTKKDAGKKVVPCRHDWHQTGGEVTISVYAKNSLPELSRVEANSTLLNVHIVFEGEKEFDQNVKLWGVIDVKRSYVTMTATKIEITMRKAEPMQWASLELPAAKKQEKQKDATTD

Target	probe-labelled cysteine peptide fold change (10 µM)	probe-labelled cysteine peptide fold change (50 µM)
CHPF_Q8IZ52_243_YCHGGFGVLLSR (UniProt Q8IZ52)	-0.176	0.255
CASP10_Q92851_169_IDEDNLTCLEDLCK (UniProt Q92851)	-0.0609	0.0728
CEPT1_Q9Y6K0_30_CGDSHPESPVGFGHMSTTGCVLNK (UniProt Q9Y6K0)	-2.38	-2.51
CBR1_P16152_226_ILLNACCPGWVR (UniProt P16152)	-0.103	-0.297
CAD_P27708_2161_FGSTQEYEACFGQFILTPHIMTR (UniProt P27708)	0.0378	0.111
C17orf75_Q9HAS0_265_FLSVASLQGLIHEGTMTSLCMAMTEEQHK (UniProt Q9HAS0)	0.0249	-0.756
BRIX1_Q8TDN6_52_RHATAEEVEEEERDRIPGPVCK (UniProt Q8TDN6)	-0.278	-0.296
CASP2_P42575_30_ILGVCGMHPHHQETLKK (UniProt P42575)	-0.432	-1.14
CHORDC1_Q9UHD1_59_RTTDFSDFLSIVGCTK (UniProt Q9UHD1)	-0.167	-0.292
BHLHE22_Q8NFJ8_156_GSVAESSGGEQSPDDDSDGRCELVLR (UniProt Q8NFJ8)	-0.393	-0.217
CENPF_P49454_339_CRDELVR (UniProt P49454)	0.481	0.506
CEP192_Q8TEP8_1562_APVEVAPCADVVTR (UniProt Q8TEP8)	-0.611	-0.285
BIRC6_Q9NR09_3773_TAIENATVAFFLQCISCHPNNQK (UniProt Q9NR09)	0.213	0.136
CAMK2B_Q13554_116_EYYSEADASHCIQQILEAVLHCHQMGVVHR (UniProt Q13554)	-0.0191	0.141
